Compounds with a hit are over-represented: about 5.9% of the library has one in this group of screens.
GLP-1R inv ag: GLP-1 receptor (human) inverse agonism; HEK293 GLP-1R CRE-luciferase, luminescence, 24 h; GLP-1R form is constitutively active; Potency, µM (titrated, usually from 38.3 µM), for inactives: at the highest dose activity change, negative = inhibition, hits mostly inhibitors; AID 624417; 410,000 compounds, 1.6% hits; also: % is scaled to controls: 0 for no effect and ±100 for the full control effect; nearly all actives have a fitted effect of over 55% in size
Target sequence (P43220 whole entry, looked up): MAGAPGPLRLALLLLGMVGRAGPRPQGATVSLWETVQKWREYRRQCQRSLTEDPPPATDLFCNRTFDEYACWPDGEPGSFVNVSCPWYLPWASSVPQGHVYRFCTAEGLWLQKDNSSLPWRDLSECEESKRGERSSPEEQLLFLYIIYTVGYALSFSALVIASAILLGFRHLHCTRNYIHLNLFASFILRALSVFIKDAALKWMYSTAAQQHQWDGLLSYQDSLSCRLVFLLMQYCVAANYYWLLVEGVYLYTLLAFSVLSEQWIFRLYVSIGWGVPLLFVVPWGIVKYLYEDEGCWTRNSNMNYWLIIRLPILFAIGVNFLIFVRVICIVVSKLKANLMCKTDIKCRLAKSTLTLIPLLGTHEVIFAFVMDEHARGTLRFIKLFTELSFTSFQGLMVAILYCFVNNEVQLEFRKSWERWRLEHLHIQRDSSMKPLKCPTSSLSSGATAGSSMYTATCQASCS
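Using stably transfected HEK293 (constitutively active GLP-1R, cAMP-luciferase reporter), compounds were incubated 24 hr and luciferase measured by luminescence.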
HEK293 tox: cytotoxicity counter-screen for GLP-1 receptor inverse agonists. HEK293 cAMP-luciferase reporter cells, luminescence, 24 h. Potency, µM (series often up to 38.3 µM), for inactives: top-dose activity change, negative = inhibition, hits mostly inhibitors. 410,000 compounds, 0.13% hits. AID 624418;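 also: loss of luciferase light is scored as toxicity; % is scaled to controls: 0 for no effect and ±100 for the full control effect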
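Compound-treated cells are incubated 24 hr at 37 deg C under 5% CO2 after a 12 hour attachment period, then luciferase detection reagent is added and luminescence is measured following 12 min at room temperature; lowered signal indicates toxicity.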
RORg inh: blocks mouse ROR gamma transcriptional activity | Drosophila S2 Gal4-RORgamma UAS-luciferase reporter, 20 h | 310,000 compounds, 5.4% hits | AID 2551 | Potency, µM (series often up to 53.6 µM), inactives show top-dose activity change, negative = inhibition, hits mostly inhibitors; also: % is scaled to controls: 0 for no effect and ±100 for the full control effect; nearly all actives have a fitted effect of over 60% in size
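Read-out: Photinus luciferase luminescence; inhibitors lower reporter signal. Insect Schneider cells with Gal4-ROR gamma fusion under metallothionein promoter, UAS reporter; 700 uM final copper sulfate induction, 20 hr, ambient temperature.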
Gal4-VP16 FLuc: inhibits Gal4-VP16 luciferase reporter, ROR gamma counter-screen; Drosophila S2 Gal4-VP16 UAS-luciferase, luminescence, 20 h; Potency, µM (series often up to 53.6 µM), without a hit: at the highest dose activity, negative = inhibition, most hits filed as inhibitors; 310,000 compounds, 3.5% hits;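 also: Gal4-VP16 expression switched on by copper sulfate through the metallothionein promoter; % is scaled to controls: 0 for no effect and ±100 for the full control effect; nearly all actives have a fitted effect of over 50% in size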
GLP1R ag: activates the human GLP-1 receptor. P43220. Potency, µM (top dose mostly 45.6 µM), inactives show top-dose activation, actives largely listed as activators. AID 624172. 380,000 compounds, 0.007% hits. HEK293 GLP-1R CRE-luciferase, luminescence, 4-6 h; cells express a hypersensitive GLP-1R form; also: % of control where 0% means no effect
* marks the source's active call; other numbers are inactive results; ? = inconclusive; · = no result shown; [ ] = dose if it differs, or a comment. Calls follow the shape of the dose curve; as a rule, active = well fitted curve in the direction sought with a large enough effect; inconclusive = small, poorly fitted or top-dose-only effect, or another doubt; inactive = no such curve, though single readings can be large; an effect the other way counts as inactive or inconclusive. Potency is read from the fitted curve at half-maximal effect.

SMILES	GLP-1R inv ag	HEK293 tox	RORg inh	Gal4-VP16 FLuc	GLP1R ag
O=c1cc2nc(-c3ccccc3)nc(SCc3cccc(Br)c3)n2[nH]1	10%	7%	·	·	·
Cc1onc(-c2ccccc2Cl)c1C(=O)Nc1nnc(-c2ccc(Cl)cc2Cl)s1	13%	-7%	14µM*	?	7%
COc1cc(C2NC(=S)NC3=C2CCc2ccccc23)cc(OC)c1OC (centres undefined)	-12%	?	5.6µM*	10µM*	1%
N/C(CC(=O)NC1CCCCC1)=N\OCC(=O)Nc1ccc(Cl)c(Cl)c1	22µM*	6%	?	1%	10%
COc1cc(NC(=O)COc2cc(O)c3c(c2)OC(C)(C)CC3=O)cc(OC)c1OC	-31%	-3%	?	2.5µM*	?
CCSc1nnc(NC(=O)CSc2nnc(CNC(=O)c3cc(OC)c(OC)c(OC)c3)o2)s1	0%	-18%	16µM*	?	-4%
CCN(CC)S(=O)(=O)c1ccc2c(c1)N(CC(=O)NCCCN1CCN(c3cc(Cl)ccc3C)CC1)C(=O)CO2	11µM*	?	·	·	6%
CC(NC(=O)c1ccc(F)cc1)c1nc2ccccc2n1Cc1ccccc1F (centres undefined)	-14%	5%	18µM*	-4%	-4%
C=CCNc1nc2c(c(=O)n(C)c(=O)n2C)n1Cc1ccc(F)cc1	-4%	4%	?	7.1µM*	-1%
CCOc1ccc(-n2c(=O)c3c(C)c(C(=O)N(C)C)sc3n(Cc3cc(C)ccc3C)c2=O)cc1	11%	-3%	·	·	·
CCn1cc(S(=O)(=O)CC(=O)Nc2ccc3c(c2)OCCO3)c2ccccc21	-1%	9%	11%	0%	-5%
CCOC(=O)c1c(CN2CCN(CCO)CC2)n(-c2ccccc2)c2cc(Br)c(O)cc12	2.2µM*	?	-9%	-11%	16%
CSCC[C@H](NC(=O)[C@H](CCCN=C(N)N)NC(=O)[C@@H]1CCCN1C(=O)[C@H](Cc1ccccc1)NC(=O)[C@H](C)NC(=O)[C@H](CC(C)C)NC(=O)[C@H](Cc1ccc(O)cc1)NC(=O)[C@H](CC(N)=O)NC(=O)[C@@H](N)CCSC)C(N)=O	·	·	5%	-9%	·
CCOc1cc2[nH]c(=S)n(CCCN(CC)CC)c(=O)c2cc1OCC	0%	-22%	-40%	-13%	0%
O=C1C(Cl)=C(NCCCO)C(=O)c2ccccc21	?	-9%	11µM*	?	-22%
O=C(O)c1ccc(/C=C/c2ccc3cccc(O)c3n2)cc1	73%	-7%	2.8µM*	0.56µM*	7%
O=C(N/N=C/c1sc(=O)n(-c2ccccc2)c1Cl)c1ccncc1	-29%	-9%	7.1µM*	11µM*	3%
COc1ccc(CCNC(=O)CCn2c(=O)c3ccccc3n(Cc3cc(C)ccc3C)c2=O)cc1OC	-19%	-13%	·	·	-1%
CN(c1ncc(C(F)(F)F)cc1Cl)N1C(=O)C2ONC3(C(=O)CC(C)(C)CC3=O)C2C1=O (centres undefined)	-7%[7.66 µM]	-3%[7.66 µM]	-1%	7%	-1%
CCN1CCC2(CC1)N=C(c1ccc(F)cc1)C(=S)N2	2%	-24%	13µM*	-4%	1%
COc1cc(-c2nc3ccc(C)cn3c2NCc2ccccc2)ccc1-c1cccc(Cl)c1	8.9µM*	-3%	·	·	5%
CCOc1ccc(/C=C/C2=CC(C)(C)NC(=S)N2)cc1	?	5.6µM*	0.71µM*	2.2µM*	5%
S=C(Nc1cccc(Cl)c1Cl)N1CCCC1	10%	1%	-36%	-2%	5%
C/C(=N\NC(=O)C(N)=O)c1cccc(C(F)(F)F)c1	1%	-3%	2%	-20%	5%
CCOc1ccc(N2C(=O)N(Cc3c(F)cccc3Cl)c3ccccc3S2(=O)=O)cc1	1%	-5%	·	·	·
SMILES	GLP-1R inv ag	HEK293 tox	RORg inh	Gal4-VP16 FLuc	GLP1R ag
S=c1[nH]nc(Cc2cccs2)n1-c1cccc2ccccc12	-16%	?	4µM*	?	7%
CC(C)(C)S(=O)(=O)c1cnc2c(-c3ccc(F)cc3)cnn2c1N	7%	6%	4.5µM*	-4%	-7%
COc1ccc(C(=O)CSc2nnc(-c3ccc(S(=O)(=O)N4CCOCC4)cc3)o2)cc1	32%	4%	3%	1%	-5%
CCCn1c(=O)c2ccccc2n2c(=S)[nH]nc12	12%	-4%	-9%	-6%	-2%
O=C(Nc1nc2ccccc2[nH]1)c1cc2ccccc2o1	?	?	2.5µM*	7.9µM*	-3%
C/C(CC(=O)Nc1ccc(N(C)C)cc1)=N\NC(=O)c1ccc(F)cc1	3%	6%	1.8µM*	?	-7%
CCCSCCCNC(=O)C1CCN(C(=O)c2cc3sccc3n2C)CC1	1%	16%	·	·	·
COC(=O)c1cc2sc(Cl)cc2n1Cc1nc(-c2ccccc2C)oc1C	18%	1%	·	·	·
COc1cccc(-n2ccnc2SCC(=O)Nc2nc3ccc(C)cc3s2)c1	3%	8%	·	·	-7%
CCc1ccc(NC(=O)Cn2c(=O)ccc3cc(S(=O)(=O)N4CCCC4)ccc32)cc1	-6%	-1%	·	·	-4%
CCOc1cc(-c2ccc(OC(=O)c3ccc(OC)cc3)c(OC)c2)cc(=O)c2c(C)oc(C)c12	-4%	-8%	·	·	·
COc1ccccc1NC(=O)/C(C#N)=C/c1ccncc1	11%	5%	?	2.5µM*	-3%
Cc1ccc(-c2nc(C(=O)NCC3CCCO3)cc3c2[nH]c2ccccc23)cc1 (centres undefined)	?	?	46%	-8%	-5%
CC1CCN(CCCn2c(=S)[nH]c3c(sc4ccc([N+](=O)[O-])cc43)c2=O)CC1	5%	-13%	-31%	5%	0%
O=c1oc(-c2ccccc2)nc2c1C1(CCCCC1)Cc1ccccc1-2	3%	5%	-25%	-1%	3%

Screens as filed in PubChem BioAssay.
